KB-3-1 tox = KB-3-1 parental cell cytotoxicity; 400,000 compounds, 1.4% hits; AID 1347075; Potency, µM (highest dose often 46.1 µM), usual class: cytotoxic; KB-3-1 viability, CellTiter-Glo ATP luminescence, 72 h; further: on the % scale 0 is the no-effect control and ±100 the full control effect; nearly all actives have a fitted effect of over 60% in size
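Screening of KB-3-1 cells (DMEM, 10% FBS, phenol-red free) ran from lowest to highest compound concentration; after 72 h at 37 °C viability was read luminescently and curves fitted.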
KB-V1 cytotox = kills drug-selected multidrug resistant KB-V1 cells; 400,000 compounds, 3.4% hits; Potency, µM (top dose mostly 46.1 µM), actives largely listed as cytotoxic; KB-V1 MDR cells viability, CellTiter-Glo, 72 h; further: on the % scale 0 is the no-effect control and ±100 the full control effect; nearly all actives have a fitted effect of over 60% in size
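In this primary screen, KB-V1 cells overexpressing P-gp are incubated with library compounds (lowest to highest concentration) for 72 h at 37 degrees C before a luminescent ATP viability read.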
TGFb inhibitor = blocks TGF-b signaling; HepG2 CAGA-GFP TGF-b/SMAD3 reporter, GFP fluorescence, 18 h; TGF-beta stimulated, 500 pg/mL final; Potency, µM (highest dose often 46.1 µM), for inactives: at the top dose activity, negative = inhibition, actives largely listed as inhibitors; 410,000 compounds, 1.2% hits; further: on the % scale 0 is the no-effect control and ±100 the full control effect; nearly all actives have a fitted effect of over 65% in size
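TGF-beta reporter screen: HEPG2 CAGA-GFP, 1% FBS, 500 pg/mL TGF-beta final, 18 h; per-cell GFP summed per well; curves fitted and categorized by class.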
HepG2 tox = kills HepG2 cells in TGF-b inhibitor counter-screen; 410,000 compounds, 0.76% hits; HepG2 CAGA-GFP viability, ATP luminescence, 18 h; Potency, µM (top dose mostly 46.1 µM), without a hit: at the top dose activity change, negative = cytotoxicity, actives largely listed as cytotoxic; AID 588856
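CellTiter-Glo luminescence gave cytotoxicity after 18 hours at 37 degrees C. The cells were HepG2 CAGA-GFP in 1% FBS DMEM, stimulated with 500 pg/mL TGF-beta after compound addition. %Activity was normalised to no-cell wells (complete cell-killing) and DMSO (no toxicity), and curves were fitted and classified.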
HT1080-NT tox = kills 2HG-producing HT-1080-NT fibrosarcoma cells; HT-1080-NT fibrosarcoma viability, CellTiter-Glo ATP luminescence, 48 h; Potency, µM (doses to about 46.1 µM), without a hit: at the top dose activity, negative = less viability, usual class: cytotoxic; 360,000 compounds, 1.6% hits;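 further: NT is the 2HG producing partner of a matched IDH1 knockdown line; 0% = DMSO-treated cells and -100% = media-only wells without cells; nearly all actives have a fitted effect of over 55% in size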
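Compounds were tested in concentration-response format on HT-1080-NT cells for 48 hours at 37 degrees C. Cell viability came from CellTiter-Glo luminescence; curves were classified by r2, response magnitude and activity.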
HT1080 IDH1KD tx = HT-1080 IDH1 knockdown cell toxicity (counter line); HT-1080 IDH1 knockdown viability, ATP luminescence, 48 h; Potency, µM (series often up to 46.1 µM), for the others: top-dose activity, negative = toxicity, hits mostly cytotoxic; AID 686971; 360,000 compounds, 2% hits;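 further: 0% = DMSO wells and -100% = cell-free medium wells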
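HT-1080-IDH1KD cells (IDH1 knocked down), 750/well in RPMI with 5% FBS, treated with compound 48 h at 37 degrees C. Viability by CellTiter-Glo luminescence, normalised to DMSO and no-cell wells; concentration-response curves classed.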
The depositor's hits bear a star; i = inactive; ? = inconclusive; · = not tested or not shown; ! = a repeat was not active; [ ] = another dose, or the depositor's remark. The list is not random: actives were taken first. Their share in the collection is about 6.6%. The call rests on the fitted dose curve; in most records, active means well fitted curve in the direction sought with a large enough effect; inconclusive means small, poorly fitted or top-dose-only effect, or another doubt; inactive means no such curve, though single readings can be large; an effect the other way counts as inactive or inconclusive. Potency means the concentration at half of the fitted maximal effect.

SMILES	KB-3-1 tox	KB-V1 cytotox	TGFb inhibitor	HepG2 tox	HT1080-NT tox	HT1080 IDH1KD tx
O=C(NC1CCN(Cc2ccccc2)CC1)C12CC3CC(CC(C3)C1)C2	i	26µM*	-15%	-10%	-8%	-8%
Cc1cc(C(=O)CSc2nnc(-c3ccc(F)cc3)o2)c(C)n1CC1CCCO1 (centres undefined)	i	?	-15%	-3%	-10%	-5%
Cc1ccc(-c2ccc(C3C4C=CCC(C)C4C(=O)N3Cc3ccccc3)c(F)c2)cc1 (centres undefined)	·	·	2%	-35%	·	·
CCOc1cc(C(=O)Nc2ccc(S(=O)(=O)NC3=NCCCCC3)cc2)cc(Br)c1OC	i	i	3%	-17%	?	21µM*
CCCCCn1c(=O)[nH]c2cc(C(=O)N3CCN(c4cccc(Cl)c4)CC3)ccc2c1=O	i	i	?	5%	·	·
CCCCCOC(=O)c1cc(=O)[nH]c2ccccc12	8.2µM*	2.3µM*	-4%	1%	-21%	-5%
COCCCNC(=O)c1ccc2c(c1)N=C(C)c1c(C)ccc(C)c1S2	0.016µM*	0.052µM*	?	-29%	·	·
Cc1ccc(C2CC(=O)N(Cc3ccc(F)cc3)c3c2c(C)nn3-c2nc(C)cc(C)n2)cc1 (centres undefined)	i	i	-25%	-36%	·	·
CC1CN(Cc2ccccc2)c2ccccc2NC1=S (centres undefined)	?	21µM*	-8%	-9%	14%	19%
CSc1nc(-c2ccc(C)cc2)nc(C(Cl)Cl)n1	7.3µM*	18µM*	-3%	-5%	?	4%
FC(F)Sc1ccc(NC(=S)NC2CCCCC2)cc1	i	i	11µM*	-49%	?	?
O=C(Nc1cc(=O)c2ccccc2o1)N1CCOCC1	i	?	0%	-3%	-6%	-11%
Cc1ncsc1C(=O)Nc1nc2c(s1)CCCC2	16µM*	13µM*	-22%	-57%	?	?
NC(=O)c1ccc(NC(=O)CCc2nc3ccccc3s2)cc1	i	?	-2%	0%	10%	1%
CCSc1nc(-c2ccccc2)nc(C(Cl)Cl)n1	5.2µM*	i	5.6µM*	7.1µM*	?	?
Cc1cc(C)c2c(=O)c3c(oc2c1)C(=O)N(Cc1ccc(F)cc1)C3c1cccc(O)c1 (centres undefined)	?	?	?	-22%	·	·
COc1ccc(C(=O)Nc2c(-c3cccs3)c(=O)c3ccccc3n2C)cc1	?	i	1%	-17%	-6%	-2%
CN(N)c1nc2ccccc2nc1C(F)(F)F	i	i	-5%	-4%	4%	-6%
CCOC(=O)CC1COc2ccccc2N1C(=O)c1ccc(F)cc1 (centres undefined)	i	i	0%	11%	3%	4%
Cc1ncoc1C(=O)Nc1ccc2c(c1)OCCO2	?	i	-25%	-38%	-3%[9.24 µM]	?
Cc1cnc(NC(=O)c2cccc(S(=O)(=O)N3CC(C)OC(C)C3)c2)s1 (centres undefined)	?	16µM*	?	-27%	-15%	-1%
Cc1csc(NC(=O)CSc2nc(C(C)C)nc3ccccc23)n1	?	15µM*	0%	-12%	?	-25%
COCCN(Cc1ccccc1)C(=O)C1CCN(C(=O)Nc2ccccc2)CC1	i	?	-1%	-3%	5%	-2%
Fc1ccc(NC(=S)NN=C2CCCCCC2)cc1	i	i	?	-36%	8.9µM*	10µM*
Cc1c(NCc2cc(Cl)ccc2O)c(=O)n(-c2ccccc2)n1C	i	i	7%	-24%	-6%	-9%
SMILES	KB-3-1 tox	KB-V1 cytotox	TGFb inhibitor	HepG2 tox	HT1080-NT tox	HT1080 IDH1KD tx
Oc1c(Cl)cc(Cl)c2c1NCCC2	i	?	14µM*	-46%	-2%	-22%
CCOc1c(Br)cc(CNc2ccc3c(c2)OCCO3)cc1OC	2.1µM*	4.1µM*	?	-11%	2.9µM*	1.2µM*
Cc1nc2sc(C(=O)N(C)c3ccccc3)c(NC(=O)c3ccccc3Cl)c2c(C)c1C	i	i	16%	8%	·	·
COc1ccc(CCNC(=O)c2ccc(CS(=O)(=O)c3ccc(C)cc3)o2)cc1OC	?	4.6µM*!	?	-15%	4%	-9%
Cc1ccc2nc(C(C)(C)C)c(Cc3cccc(F)c3)n2c1	i	i	?	-23%	16µM*	23µM*
COc1ccc(/C=C2/SC(=S)NC2=O)cc1OCc1ccccc1	i	i	-2%	-40%	-12%	-14%
CCCCn1c(-c2csc(C(C)C)c2)n[nH]c1=S	i	23µM*	-7%	-41%	-8%	-1%
O=C(O)c1cccc(Cn2c(Cl)c(/C=N/Nc3ccccc3)sc2=O)c1	i	?	-12%	-19%	?	5.8µM*
Cc1cc(N2CCN(C)CC2)nc2ccc(NC(=S)N3CCN(c4ccccn4)CC3)cc12	i	i	-25%	-27%	16µM*	?
CCOC(=O)/C=C(\C)Sc1cc(=O)oc2ccccc12	?	?	-5%	-31%	15µM*	16µM*
NC(=O)CC(NC(=O)Cc1cccc2ccccc12)c1ccc(NC2CC3CCC2C3)c([N+](=O)[O-])c1 (centres undefined)	i	i	?	3.5µM*	-12%	0%
O=C(Nc1nccs1)c1c(O)c2c([nH]c1=O)CCCC2	i	i	-1%	-1%	1%	11%
FC(F)Oc1ccc(NC(=S)Nn2cnnc2)cc1	i	i	16µM*	2%	2%	-1%
CCOc1cc(CN2CCN(c3cccc(C(F)(F)F)c3)CC2)ccc1O	i	16µM*	10%	-45%	-20%	?
CCc1ccc(CN2CCC(n3nccc3NC(=O)c3ccccc3Cl)CC2)cc1	i	18µM*	?	-26%	0%	14%
COc1ccc(Cl)cc1NC(=S)N1CCN(c2ccccn2)CC1	i	i	9%	-17%	0%	-10%
COC(=O)c1cc(NC(=O)c2ccc(Cn3cc(Cl)cn3)o2)cc(C(=O)OC)c1	i	i	-12%	-5%	?	?
Cc1cccc(-c2c3c(=O)n(C)c(=O)n(C)c3cn2-c2cc(N)c(Cl)cc2Cl)c1	·	·	?	-22%	·	·
CCCOc1ccc(/C=N/NC(=O)CSCc2ccc([N+](=O)[O-])cc2)cc1OCC	i	16µM*	3%	-4%	8%	9%
COc1cccc(C(=O)N2CCc3cc(OC)c(OC)cc3C2COc2ccc3c(C)cc(=O)oc3c2)c1 (centres undefined)	i	?	4%	-5%	·	·
Cc1cc(C(=O)COc2ccccc2Cl)c(C)n1-c1ccc2c(c1)OCO2	18µM*	13µM*	-23%	-1%	-6%	-16%
